# Measurements published in ChEMBL document CHEMBL1961873, “Compounds: GSK PKIS; Assays: Nanosyn kinase panel” (2012).
# What was measured:
# [1] = biological target: Protein kinase C gamma type (Homo sapiens) (UniProt P05129); conditions: at 1 µM;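 note: each value is an averaged percent inhibition of the enzyme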
# [2] = biological target: T1, Protein kinase C iota type (Homo sapiens) (UniProt P41743); conditions: at 0.1 µM
# T1 sequence (whole entry): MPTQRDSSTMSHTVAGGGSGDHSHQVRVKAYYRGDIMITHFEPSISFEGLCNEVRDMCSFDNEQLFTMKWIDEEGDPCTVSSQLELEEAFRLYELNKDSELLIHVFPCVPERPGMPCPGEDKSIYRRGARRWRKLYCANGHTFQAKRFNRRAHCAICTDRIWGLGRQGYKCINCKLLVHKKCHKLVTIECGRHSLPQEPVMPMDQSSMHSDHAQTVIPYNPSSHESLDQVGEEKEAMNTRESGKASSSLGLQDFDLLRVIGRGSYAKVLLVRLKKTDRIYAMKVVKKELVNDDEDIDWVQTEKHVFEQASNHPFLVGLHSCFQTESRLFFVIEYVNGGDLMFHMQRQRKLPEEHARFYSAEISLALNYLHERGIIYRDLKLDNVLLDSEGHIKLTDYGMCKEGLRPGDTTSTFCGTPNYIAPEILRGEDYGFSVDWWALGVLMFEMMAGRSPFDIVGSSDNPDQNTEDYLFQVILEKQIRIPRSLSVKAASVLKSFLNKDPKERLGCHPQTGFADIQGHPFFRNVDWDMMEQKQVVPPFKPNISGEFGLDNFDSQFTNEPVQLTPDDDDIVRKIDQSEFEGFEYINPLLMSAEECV
# [3] = biological target: T1, Protein kinase C iota type (Homo sapiens); conditions: at 1 µM
# [4] = biological target: Protein kinase C theta type (Homo sapiens) (UniProt Q04759); conditions: at 0.1 µM
# [5] = biological target: Protein kinase C theta type (Homo sapiens) (UniProt Q04759); conditions: at 1 µM
# [6] = biological target: Protein kinase C beta type (Homo sapiens) (UniProt P05771); conditions: at 0.1 µM
# [7] = biological target: Protein kinase C beta type (Homo sapiens) (UniProt P05771); conditions: at 1 µM
# [8] = biological target: T2, Serine/threonine-protein kinase D1 (Homo sapiens) (UniProt Q15139); conditions: at 0.1 µM
# T2 sequence (whole entry): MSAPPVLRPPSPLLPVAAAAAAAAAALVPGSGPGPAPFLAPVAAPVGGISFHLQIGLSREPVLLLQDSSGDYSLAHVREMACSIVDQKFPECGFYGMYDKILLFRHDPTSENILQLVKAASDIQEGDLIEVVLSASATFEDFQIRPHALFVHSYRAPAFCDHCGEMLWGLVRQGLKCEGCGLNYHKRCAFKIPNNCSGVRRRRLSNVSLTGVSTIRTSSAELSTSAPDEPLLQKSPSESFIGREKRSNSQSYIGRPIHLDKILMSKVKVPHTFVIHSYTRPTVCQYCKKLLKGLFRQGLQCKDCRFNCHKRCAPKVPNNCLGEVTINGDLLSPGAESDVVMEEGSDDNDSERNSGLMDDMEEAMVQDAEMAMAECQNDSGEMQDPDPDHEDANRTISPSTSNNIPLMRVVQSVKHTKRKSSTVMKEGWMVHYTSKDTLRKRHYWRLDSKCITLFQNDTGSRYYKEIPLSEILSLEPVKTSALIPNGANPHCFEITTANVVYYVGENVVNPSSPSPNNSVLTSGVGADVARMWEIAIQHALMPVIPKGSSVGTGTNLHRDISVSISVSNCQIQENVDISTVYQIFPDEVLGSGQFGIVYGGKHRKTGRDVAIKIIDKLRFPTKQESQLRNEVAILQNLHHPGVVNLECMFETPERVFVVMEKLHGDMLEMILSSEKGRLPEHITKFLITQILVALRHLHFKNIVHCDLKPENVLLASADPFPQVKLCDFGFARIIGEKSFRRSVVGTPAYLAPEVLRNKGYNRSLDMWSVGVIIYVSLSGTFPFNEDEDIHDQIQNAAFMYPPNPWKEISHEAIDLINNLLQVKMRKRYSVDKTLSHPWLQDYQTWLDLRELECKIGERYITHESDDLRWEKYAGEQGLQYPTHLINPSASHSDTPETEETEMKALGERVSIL
# [9] = biological target: T2, Serine/threonine-protein kinase D1 (Homo sapiens); conditions: at 1 µM
# [10] = biological target: T3, Serine/threonine-protein kinase D2 (Homo sapiens) (UniProt Q9BZL6); conditions: at 0.1 µM
# T3 sequence (whole entry): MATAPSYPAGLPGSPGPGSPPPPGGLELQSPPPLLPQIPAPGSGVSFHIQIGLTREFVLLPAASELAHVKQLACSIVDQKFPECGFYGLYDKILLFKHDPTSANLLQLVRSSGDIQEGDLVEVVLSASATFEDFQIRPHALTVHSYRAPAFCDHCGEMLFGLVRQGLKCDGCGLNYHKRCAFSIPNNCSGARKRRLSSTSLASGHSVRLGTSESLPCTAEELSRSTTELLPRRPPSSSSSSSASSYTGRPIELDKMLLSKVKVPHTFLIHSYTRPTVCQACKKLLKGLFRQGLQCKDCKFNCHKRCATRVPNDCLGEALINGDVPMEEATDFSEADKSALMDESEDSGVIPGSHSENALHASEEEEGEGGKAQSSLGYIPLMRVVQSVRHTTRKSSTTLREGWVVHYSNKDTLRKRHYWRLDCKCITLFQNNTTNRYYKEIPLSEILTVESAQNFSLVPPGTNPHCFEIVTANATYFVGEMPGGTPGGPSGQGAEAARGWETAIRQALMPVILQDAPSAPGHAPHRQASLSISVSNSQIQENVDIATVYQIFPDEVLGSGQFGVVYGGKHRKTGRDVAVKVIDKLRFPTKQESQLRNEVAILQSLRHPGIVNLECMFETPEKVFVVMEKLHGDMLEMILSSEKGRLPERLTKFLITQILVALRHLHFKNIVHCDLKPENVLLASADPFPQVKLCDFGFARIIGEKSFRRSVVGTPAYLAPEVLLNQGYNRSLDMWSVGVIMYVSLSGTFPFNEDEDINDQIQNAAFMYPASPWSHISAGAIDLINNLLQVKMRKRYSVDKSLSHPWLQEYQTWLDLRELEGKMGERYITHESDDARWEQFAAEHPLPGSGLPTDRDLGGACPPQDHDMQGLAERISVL
# [11] = biological target: T3, Serine/threonine-protein kinase D2 (Homo sapiens); conditions: at 1 µM
# [12] = biological target: T4, Serine/threonine-protein kinase D3 (Homo sapiens) (UniProt O94806); conditions: at 0.1 µM
# T4 sequence (whole entry): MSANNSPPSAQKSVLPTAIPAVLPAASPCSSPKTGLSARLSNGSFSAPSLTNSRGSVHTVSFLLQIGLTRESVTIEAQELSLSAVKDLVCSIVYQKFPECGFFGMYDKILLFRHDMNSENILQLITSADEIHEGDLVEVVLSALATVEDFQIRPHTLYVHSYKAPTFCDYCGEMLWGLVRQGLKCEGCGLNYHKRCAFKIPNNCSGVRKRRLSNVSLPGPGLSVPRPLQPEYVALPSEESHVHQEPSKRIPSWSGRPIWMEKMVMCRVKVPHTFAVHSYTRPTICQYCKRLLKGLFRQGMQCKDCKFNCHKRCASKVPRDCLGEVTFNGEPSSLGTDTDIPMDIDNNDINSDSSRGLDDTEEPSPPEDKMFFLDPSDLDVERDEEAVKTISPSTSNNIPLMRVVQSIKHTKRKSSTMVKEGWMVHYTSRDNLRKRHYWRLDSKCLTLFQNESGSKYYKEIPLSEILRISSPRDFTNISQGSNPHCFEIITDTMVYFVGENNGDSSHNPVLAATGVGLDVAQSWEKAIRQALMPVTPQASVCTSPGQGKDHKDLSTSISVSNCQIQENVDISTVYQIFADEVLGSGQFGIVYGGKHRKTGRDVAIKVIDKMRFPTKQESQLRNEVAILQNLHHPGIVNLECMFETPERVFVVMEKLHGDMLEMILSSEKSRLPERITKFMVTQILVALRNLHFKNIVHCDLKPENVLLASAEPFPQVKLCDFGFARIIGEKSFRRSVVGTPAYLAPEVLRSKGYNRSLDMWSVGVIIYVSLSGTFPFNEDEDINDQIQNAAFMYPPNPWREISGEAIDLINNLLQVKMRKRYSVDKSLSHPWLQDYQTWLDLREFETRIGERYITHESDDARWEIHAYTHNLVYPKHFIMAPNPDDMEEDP
# [13] = biological target: T4, Serine/threonine-protein kinase D3 (Homo sapiens); conditions: at 1 µM
# [14] = biological target: T5, cGMP-dependent protein kinase 1 (Homo sapiens) (UniProt Q13976); conditions: at 0.1 µM
# T5 sequence (whole entry): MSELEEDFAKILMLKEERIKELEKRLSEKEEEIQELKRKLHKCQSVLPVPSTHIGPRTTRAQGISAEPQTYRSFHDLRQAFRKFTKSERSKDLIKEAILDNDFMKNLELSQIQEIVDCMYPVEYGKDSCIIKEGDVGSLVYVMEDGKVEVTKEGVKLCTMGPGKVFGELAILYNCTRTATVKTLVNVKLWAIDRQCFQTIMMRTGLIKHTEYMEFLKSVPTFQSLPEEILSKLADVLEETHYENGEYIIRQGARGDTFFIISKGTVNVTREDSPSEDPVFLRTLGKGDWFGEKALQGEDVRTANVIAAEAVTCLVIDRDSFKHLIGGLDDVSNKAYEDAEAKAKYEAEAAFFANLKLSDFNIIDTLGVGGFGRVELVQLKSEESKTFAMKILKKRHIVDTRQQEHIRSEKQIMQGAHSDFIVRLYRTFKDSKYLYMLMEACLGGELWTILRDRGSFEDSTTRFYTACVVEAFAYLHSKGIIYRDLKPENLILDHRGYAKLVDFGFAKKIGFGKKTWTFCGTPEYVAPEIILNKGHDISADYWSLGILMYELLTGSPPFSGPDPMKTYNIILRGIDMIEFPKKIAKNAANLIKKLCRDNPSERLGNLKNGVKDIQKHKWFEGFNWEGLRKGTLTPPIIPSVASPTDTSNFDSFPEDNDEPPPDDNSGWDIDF
# [15] = biological target: T5, cGMP-dependent protein kinase 1 (Homo sapiens); conditions: at 1 µM
# [16] = biological target: T6, cGMP-dependent protein kinase 2 (Homo sapiens) (UniProt Q13237); conditions: at 0.1 µM
# T6 sequence (whole entry): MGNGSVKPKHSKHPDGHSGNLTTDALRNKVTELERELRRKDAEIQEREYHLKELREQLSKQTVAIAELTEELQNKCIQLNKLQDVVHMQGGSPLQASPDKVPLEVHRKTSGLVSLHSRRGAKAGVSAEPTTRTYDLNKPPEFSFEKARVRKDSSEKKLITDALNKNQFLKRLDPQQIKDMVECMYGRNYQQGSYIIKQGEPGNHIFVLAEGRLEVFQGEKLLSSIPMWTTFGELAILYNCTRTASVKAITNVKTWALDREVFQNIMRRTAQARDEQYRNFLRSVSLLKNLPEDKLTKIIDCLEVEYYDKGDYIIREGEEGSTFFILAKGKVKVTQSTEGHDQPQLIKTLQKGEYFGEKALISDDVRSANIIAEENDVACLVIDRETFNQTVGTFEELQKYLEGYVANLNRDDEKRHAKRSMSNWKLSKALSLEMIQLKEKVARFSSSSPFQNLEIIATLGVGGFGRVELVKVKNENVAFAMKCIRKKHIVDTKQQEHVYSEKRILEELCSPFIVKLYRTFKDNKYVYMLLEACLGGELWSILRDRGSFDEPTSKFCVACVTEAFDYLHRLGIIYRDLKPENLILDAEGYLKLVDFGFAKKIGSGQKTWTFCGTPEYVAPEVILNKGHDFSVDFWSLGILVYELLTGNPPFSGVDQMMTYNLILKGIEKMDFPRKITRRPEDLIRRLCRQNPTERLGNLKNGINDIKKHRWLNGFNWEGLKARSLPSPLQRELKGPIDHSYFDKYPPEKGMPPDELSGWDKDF
# [17] = biological target: T6, cGMP-dependent protein kinase 2 (Homo sapiens); conditions: at 1 µM
# [18] = biological target: T7, cAMP-dependent protein kinase catalytic subunit PRKX (Homo sapiens) (UniProt P51817); conditions: at 0.1 µM
# T7 sequence (whole entry): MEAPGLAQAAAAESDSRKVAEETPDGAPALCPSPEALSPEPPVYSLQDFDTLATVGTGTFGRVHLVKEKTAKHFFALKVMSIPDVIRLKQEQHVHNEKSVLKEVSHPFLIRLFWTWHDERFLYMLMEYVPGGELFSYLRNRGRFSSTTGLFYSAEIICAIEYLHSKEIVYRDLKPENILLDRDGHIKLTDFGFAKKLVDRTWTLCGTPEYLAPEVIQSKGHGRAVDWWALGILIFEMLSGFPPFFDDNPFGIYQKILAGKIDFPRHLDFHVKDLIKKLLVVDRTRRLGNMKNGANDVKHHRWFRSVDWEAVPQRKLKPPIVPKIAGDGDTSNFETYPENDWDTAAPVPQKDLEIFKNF
# [19] = biological target: T7, cAMP-dependent protein kinase catalytic subunit PRKX (Homo sapiens); conditions: at 1 µM
# [20] = biological target: Rho-associated protein kinase 1 (Homo sapiens) (UniProt Q13464); conditions: at 0.1 µM;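 note: values are mean percent inhibition of ROCK1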
# Sequence of Rho-associated protein kinase 1 (Homo sapiens) (Q13464 2-1354 limits assumed): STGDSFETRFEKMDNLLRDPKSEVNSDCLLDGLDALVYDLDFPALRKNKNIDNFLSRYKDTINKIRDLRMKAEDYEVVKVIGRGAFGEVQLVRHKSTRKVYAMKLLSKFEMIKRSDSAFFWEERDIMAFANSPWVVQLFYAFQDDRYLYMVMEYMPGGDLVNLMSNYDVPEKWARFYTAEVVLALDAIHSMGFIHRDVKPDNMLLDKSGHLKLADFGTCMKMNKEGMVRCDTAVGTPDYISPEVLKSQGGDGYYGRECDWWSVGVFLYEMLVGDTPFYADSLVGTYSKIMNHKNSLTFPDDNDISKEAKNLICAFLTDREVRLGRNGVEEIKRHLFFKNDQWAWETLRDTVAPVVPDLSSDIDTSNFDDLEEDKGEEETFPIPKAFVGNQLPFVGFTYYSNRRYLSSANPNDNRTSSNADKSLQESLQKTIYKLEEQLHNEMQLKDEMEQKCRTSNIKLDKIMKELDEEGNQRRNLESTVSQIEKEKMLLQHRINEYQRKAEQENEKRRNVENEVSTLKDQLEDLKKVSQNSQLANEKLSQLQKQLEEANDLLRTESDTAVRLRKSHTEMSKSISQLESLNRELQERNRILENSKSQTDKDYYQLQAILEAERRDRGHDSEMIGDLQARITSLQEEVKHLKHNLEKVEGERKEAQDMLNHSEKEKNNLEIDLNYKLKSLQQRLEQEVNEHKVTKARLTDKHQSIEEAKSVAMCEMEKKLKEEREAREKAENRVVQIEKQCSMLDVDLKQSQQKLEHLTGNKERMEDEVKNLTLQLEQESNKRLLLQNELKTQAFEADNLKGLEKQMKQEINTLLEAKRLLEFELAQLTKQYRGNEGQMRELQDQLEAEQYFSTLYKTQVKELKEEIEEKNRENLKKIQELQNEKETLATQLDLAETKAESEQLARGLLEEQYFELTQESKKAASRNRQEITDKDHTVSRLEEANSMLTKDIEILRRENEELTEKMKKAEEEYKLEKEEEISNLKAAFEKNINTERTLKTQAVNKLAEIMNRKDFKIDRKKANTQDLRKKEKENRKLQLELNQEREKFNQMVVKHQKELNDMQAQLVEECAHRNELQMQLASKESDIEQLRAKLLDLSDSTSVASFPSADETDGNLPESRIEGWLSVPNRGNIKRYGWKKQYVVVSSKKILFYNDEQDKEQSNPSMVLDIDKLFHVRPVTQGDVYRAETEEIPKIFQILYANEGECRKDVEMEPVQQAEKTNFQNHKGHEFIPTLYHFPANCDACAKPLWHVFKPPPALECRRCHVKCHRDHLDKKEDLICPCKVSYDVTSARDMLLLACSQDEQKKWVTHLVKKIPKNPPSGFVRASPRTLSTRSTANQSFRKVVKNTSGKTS
# Sequence of Protein kinase C beta type (Homo sapiens) (P05771 2-671 limits assumed): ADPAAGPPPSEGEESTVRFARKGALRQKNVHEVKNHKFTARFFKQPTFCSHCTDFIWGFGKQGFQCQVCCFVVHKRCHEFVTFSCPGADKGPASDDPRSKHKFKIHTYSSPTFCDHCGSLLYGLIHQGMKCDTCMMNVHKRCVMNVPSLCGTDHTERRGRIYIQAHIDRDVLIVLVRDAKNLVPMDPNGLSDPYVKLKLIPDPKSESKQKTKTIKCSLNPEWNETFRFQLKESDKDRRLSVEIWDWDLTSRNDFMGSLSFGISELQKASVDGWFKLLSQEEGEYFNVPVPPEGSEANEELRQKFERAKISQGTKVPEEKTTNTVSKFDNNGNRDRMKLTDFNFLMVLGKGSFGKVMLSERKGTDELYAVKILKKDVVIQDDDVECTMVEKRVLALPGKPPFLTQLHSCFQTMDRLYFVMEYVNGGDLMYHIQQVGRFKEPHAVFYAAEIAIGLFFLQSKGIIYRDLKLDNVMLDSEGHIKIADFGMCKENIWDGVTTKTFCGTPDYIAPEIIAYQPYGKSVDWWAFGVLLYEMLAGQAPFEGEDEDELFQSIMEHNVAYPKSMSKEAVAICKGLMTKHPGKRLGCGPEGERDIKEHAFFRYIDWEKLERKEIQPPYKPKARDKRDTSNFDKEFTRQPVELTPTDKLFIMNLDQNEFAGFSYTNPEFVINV
# Sequence of Protein kinase C theta type (Homo sapiens) (Q04759 whole entry, looked up): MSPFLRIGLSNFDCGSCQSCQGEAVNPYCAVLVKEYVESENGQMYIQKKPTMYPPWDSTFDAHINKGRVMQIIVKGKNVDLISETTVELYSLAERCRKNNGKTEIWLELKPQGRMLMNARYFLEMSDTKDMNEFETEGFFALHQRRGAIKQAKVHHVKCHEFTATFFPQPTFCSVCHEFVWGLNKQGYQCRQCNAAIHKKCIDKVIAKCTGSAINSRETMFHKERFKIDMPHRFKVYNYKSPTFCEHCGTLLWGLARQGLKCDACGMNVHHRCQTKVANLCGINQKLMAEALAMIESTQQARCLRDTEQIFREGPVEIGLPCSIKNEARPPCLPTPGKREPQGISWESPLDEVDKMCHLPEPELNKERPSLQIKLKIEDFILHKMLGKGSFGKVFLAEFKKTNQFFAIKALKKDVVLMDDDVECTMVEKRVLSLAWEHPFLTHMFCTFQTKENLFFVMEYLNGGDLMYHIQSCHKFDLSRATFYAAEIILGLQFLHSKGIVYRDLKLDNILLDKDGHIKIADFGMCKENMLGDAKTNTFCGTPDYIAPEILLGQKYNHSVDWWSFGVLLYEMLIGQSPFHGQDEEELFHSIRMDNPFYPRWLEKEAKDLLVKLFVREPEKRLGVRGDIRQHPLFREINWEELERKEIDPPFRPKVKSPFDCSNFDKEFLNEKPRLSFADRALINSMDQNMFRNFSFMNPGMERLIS
SMILES,inhibition [1] [%],inhibition [2] [%],inhibition [3] [%],inhibition [4] [%],inhibition [5] [%],inhibition [6] [%],inhibition [7] [%],inhibition [8] [%],inhibition [9] [%],inhibition [10] [%],inhibition [11] [%],inhibition [12] [%],inhibition [13] [%],inhibition [14] [%],inhibition [15] [%],inhibition [16] [%],inhibition [17] [%],inhibition [18] [%],inhibition [19] [%],inhibition [20] [%]
c1cnn2ncc(-c3ccnc(Nc4ccc5c(c4)OCCO5)n3)c2c1,9.81,2.88,1.82,2.63,5.92,0.79,5.22,6.99,45.1,5.55,38.2,7.82,50.5,4.87,18.9,1.98,8.51,1.25,2.29,1.28
Nc1ncnc2occ(-c3ccc(NC(=O)Nc4cc(C(F)(F)F)cc(C(F)(F)F)c4)cc3)c12,-0.32,0.16,2.82,0.72,-1.36,0.68,0.44,1.17,1.94,1.61,1.29,1.47,1.15,1.23,1.54,0.73,1.97,-0.03,-3.64,6.3
CS(=O)(=O)CCNCc1ccc(-c2ccc3ncnc(Nc4ccc(OCc5cccc(F)c5)c(C(F)(F)F)c4)c3c2)o1,4.01,2.77,0.63,2.4,2.71,1.67,2.44,4.99,3.72,4.63,5.13,4.32,3.88,2.84,5.15,1.78,3.11,2.44,4.07,1.46
O=C1Nc2ccc(C(=O)c3ccco3)cc2C1=Cc1cc(Cl)c(O)c(Cl)c1,6.26,4.4,-0.01,2.45,7.59,1.83,3.01,2.76,6.32,2.72,5.54,3.68,6.98,1.67,4.46,1.29,5.93,1.34,2.91,1.44
